{
  "source": "PubChem BioAssay (NCATS)",
  "note": "Results filed as inconclusive are left out. Unmarked numbers belong to inactive results. Activity calls are given as the source filed them. The call rests on the fitted dose curve; in most records, active means well fitted inhibition curve with a large enough effect; inconclusive means small, poorly fitted or top-dose-only effect; inactive means flat fitted curve, though single readings scatter. On the % scale 0 is the no-effect control and ±100 the full control effect; potency means the concentration at half of the fitted maximal effect.",
  "data": [
    {"biological_target": "Ubiquitin carboxyl-terminal hydrolase 1 (Homo sapiens) (UniProt O94782)", "sequence (O94782 whole entry, looked up)": "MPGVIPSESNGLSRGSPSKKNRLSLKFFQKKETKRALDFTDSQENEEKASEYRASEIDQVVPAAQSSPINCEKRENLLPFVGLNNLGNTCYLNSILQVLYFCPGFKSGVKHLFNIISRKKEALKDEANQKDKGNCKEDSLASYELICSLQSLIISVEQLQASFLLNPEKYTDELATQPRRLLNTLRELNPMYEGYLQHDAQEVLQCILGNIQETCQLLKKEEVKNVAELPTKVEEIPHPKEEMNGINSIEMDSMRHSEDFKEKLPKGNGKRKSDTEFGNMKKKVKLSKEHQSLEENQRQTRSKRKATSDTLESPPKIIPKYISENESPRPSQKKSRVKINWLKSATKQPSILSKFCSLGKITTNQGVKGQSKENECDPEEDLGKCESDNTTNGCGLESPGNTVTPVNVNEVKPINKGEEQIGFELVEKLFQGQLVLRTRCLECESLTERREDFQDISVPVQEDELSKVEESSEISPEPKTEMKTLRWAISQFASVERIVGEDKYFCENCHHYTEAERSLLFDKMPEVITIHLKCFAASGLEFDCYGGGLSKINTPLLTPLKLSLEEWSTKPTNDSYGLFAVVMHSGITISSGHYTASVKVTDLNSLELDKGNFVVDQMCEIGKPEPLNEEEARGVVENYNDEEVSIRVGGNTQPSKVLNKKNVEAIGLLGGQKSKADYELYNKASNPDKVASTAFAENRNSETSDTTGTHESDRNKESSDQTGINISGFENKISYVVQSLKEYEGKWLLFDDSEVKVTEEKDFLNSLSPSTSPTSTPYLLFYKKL", "assay": "Inhibitors of USP1/UAF1: Pilot qHTS (AID 504865); further: nearly all actives have a fitted effect of over 35% in size;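 on activity change, negative = inhibition: rhodamine fluorescence freed from ubiquitin-rhodamine substrate followed over time; top concentration of the series differs between compounds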", "settings": "purified USP1/UAF1, Ub-rhodamine cleavage fluorescence; series mostly up to 114 µM; activity change, negative = inhibition: at the top concentration", "procedure,_shortened": "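Enzyme-free wells gave the negative control, while test wells held 1nM USP1/UAF1 preincubated with compound for 15 min at room temperature. Ub-Rho at 150nM final started the reaction, and fluorescence at 480/540 nm was recorded kinetically.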", "values": [
      {"molecule": "C/C(=C\\c1csc(C)n1)[C@@H]1C[C@@H]2O[C@]2(C)CCC[C@H](C)[C@H](O)[C@@H](C)C(=O)C(C)(C)[C@@H](O)CC(=O)O1", "activity change, negative = inhibition": "-5.95%"},
      {"molecule": "CC(C)(O)C1C2OC(=O)C1C1(O)CC3OC34C(=O)OC2C14C", "note": "(stereo unspecified)", "activity change, negative = inhibition": "-3.79%"},
      {"molecule": "O=S(=O)(O)c1cc(O)ccc1O", "activity change, negative = inhibition": "1.05% [at 54.9 µM]"},
      {"molecule": "CCCC(C)C1(CC)C(=O)NC(=O)NC1=O", "note": "(stereo unspecified)", "activity change, negative = inhibition": "-0.514%"},
      {"molecule": "O=C1CCCCC1CN1CCCCC1", "note": "(stereo unspecified)", "activity change, negative = inhibition": "-2.44%"},
      {"molecule": "O=C(OCCN1CCCCC1)C(O)(c1ccccc1)c1ccccc1", "activity change, negative = inhibition": "-7.71%"},
      {"molecule": "c1cc2c(c(NC3=NCCN3)c1)CCCC2", "activity change, negative = inhibition": "-6.05%"},
      {"molecule": "CN1C2CCC1CC(OC(c1ccccc1)c1ccc(Cl)cc1)C2", "note": "(stereo unspecified)", "activity change, negative = inhibition": "-12%"},
      {"molecule": "CNC(C)C(O)c1ccc(O)cc1", "note": "(stereo unspecified)", "activity change, negative = inhibition": "-5.02%"},
      {"molecule": "COC([CH2][Hg])CNC(=O)c1ccccc1OCC(=O)O", "note": "(stereo unspecified)", "activity change, negative = inhibition": "-5.23%"},
      {"molecule": "CCCN(CCC)CCc1c[nH]c2ccc(C(N)=O)cc12", "activity change, negative = inhibition": "-2.45%"},
      {"molecule": "CCCC(=O)OC(C(Cl)(Cl)Cl)P(=O)(OC)OC", "note": "(stereo unspecified)", "activity change, negative = inhibition": "-0.402%"},
      {"molecule": "CC(=O)OO", "activity change, negative = inhibition": "-3.76%"},
      {"molecule": "CCCC(C)(COC(N)=O)COC(=O)NC1CC1", "note": "(stereo unspecified)", "activity change, negative = inhibition": "-12%"},
      {"molecule": "CCC1C(C)=NN=C(c2ccc(OC)c(OC)c2)c2cc(OC)c(OC)cc21", "note": "(stereo unspecified)", "activity change, negative = inhibition": "-12.2%"},
      {"molecule": "N#CC1(N2CCCCC2)CCCCC1", "activity change, negative = inhibition": "-4.63%"},
      {"molecule": "C[N+]1(C)CCN(c2ccccc2)CC1", "activity change, negative = inhibition": "-1.77%"},
      {"molecule": "CN1C2CCC1CC(OC(c1ccccc1)c1ccccc1N)C2", "note": "(stereo unspecified)", "activity change, negative = inhibition": "-4.45%"},
      {"molecule": "Clc1ccc(Cl)cc1", "activity change, negative = inhibition": "2.03%"},
      {"molecule": "CNC1(c2ccccc2Cl)CCCCC1=O", "note": "(stereo unspecified)", "Potency": "inactive"},
      {"molecule": "CCCCNCC(O)c1ccc(O)cc1", "note": "(stereo unspecified)", "activity change, negative = inhibition": "-4.22%"},
      {"molecule": "C=CCN1CC[C@]23c4c5ccc(O)c4O[C@@H]2/C(=N/N=C2\\CC[C@@]4(O)C6Cc7ccc(O)c8c7[C@@]4(CCN6CC=C)[C@@H]2O8)CC[C@@]3(O)C1C5", "activity change, negative = inhibition": "-8.43%"},
      {"molecule": "CN1[C@@H]2CC[C@H]1CC(OC1c3ccccc3CCc3ccccc31)C2", "note": "(stereo partly specified)", "activity change, negative = inhibition": "-14.8% [at 54.9 µM]"},
      {"molecule": "O=c1[nH]cc(N(CCCl)CCCl)c(=O)[nH]1", "activity change, negative = inhibition": "-1.07%"},
      {"molecule": "CC1OC1P(=O)(O)O", "note": "(stereo unspecified)", "activity change, negative = inhibition": "-8.53%"},
      {"molecule": "CN1c2ccccc2C(NCCCCCCC(=O)O)c2ccc(Cl)cc2S1(=O)=O", "note": "(stereo unspecified)", "activity change, negative = inhibition": "-7.33%"},
      {"molecule": "CCC1(c2ccccc2)C(=O)NC(=O)N(C)C1=O", "note": "(stereo unspecified)", "activity change, negative = inhibition": "-6.05%"},
      {"molecule": "CC[N+](C)(CC)CCOC(=O)C(O)(c1ccccc1)c1ccccc1", "activity change, negative = inhibition": "-9.82%"},
      {"molecule": "C#CC(C)(O)CC", "note": "(stereo unspecified)", "activity change, negative = inhibition": "-6.99%"},
      {"molecule": "Clc1ccc(C2(Cn3cncn3)OCCO2)c(Cl)c1", "activity change, negative = inhibition": "-4.41%"},
      {"molecule": "O=C(CCl)c1ccc(Oc2ccc(C(=O)CCl)cc2)cc1", "Potency": "56.2 µM (active)"},
      {"molecule": "F/C(COc1ccc2c(c1)[nH]c1ccccc12)=C1/CN2CCC1CC2", "activity change, negative = inhibition": "-6.77%"},
      {"molecule": "C=CCN1CCc2cccc3c2[C@H]1Cc1ccc(O)c(O)c1-3", "activity change, negative = inhibition": "-7.25%"},
      {"molecule": "O=C(CS(=O)C(c1ccccc1)c1ccccc1)NO", "note": "(stereo unspecified)", "activity change, negative = inhibition": "-0.504%"},
      {"molecule": "c1ccc2sc(SNC3CCCCC3)nc2c1", "activity change, negative = inhibition": "-8.37%"},
      {"molecule": "C=CCN1CC[C@]23c4c5ccc(O)c4O[C@H]2[C@@H](O)C=C[C@H]3[C@H]1C5", "activity change, negative = inhibition": "-6.13%"}
    ]}
  ]
}
